Measured values reported in ChEMBL document CHEMBL1961873, “Compounds: GSK PKIS; Assays: Nanosyn kinase panel” (2012).

Key:
[1] = biological target: CDK3/Cyclin E (Homo sapiens) (UniProt P24864+Q00526); conditions: at 1 µM;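 further: each figure is a mean percent inhibition of the CDK3/cyclin E complex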
[2] = biological target: Cyclin-dependent kinase 4 (Homo sapiens) (UniProt P11802); conditions: at 0.1 µM
[3] = biological target: Cyclin-dependent kinase 4 (Homo sapiens) (UniProt P11802); conditions: at 1 µM
[4] = biological target: Cyclin-dependent kinase 5 (Homo sapiens) (UniProt Q00535); conditions: at 0.1 µM
[5] = biological target: Cyclin-dependent kinase 5 (Homo sapiens) (UniProt Q00535); conditions: at 1 µM
[6] = biological target: Cyclin-dependent kinase 6 (Homo sapiens) (UniProt Q00534); conditions: at 0.1 µM
[7] = biological target: Cyclin-dependent kinase 6 (Homo sapiens) (UniProt Q00534); conditions: at 1 µM
[8] = biological target: Dual specificity protein kinase CLK2 (Homo sapiens) (UniProt P49760); conditions: at 0.1 µM
[9] = biological target: Dual specificity protein kinase CLK2 (Homo sapiens) (UniProt P49760); conditions: at 1 µM
[10] = biological target: Dual specificity protein kinase CLK3 (Homo sapiens) (UniProt P49761); conditions: at 0.1 µM
[11] = biological target: Dual specificity protein kinase CLK3 (Homo sapiens) (UniProt P49761); conditions: at 1 µM
[12] = biological target: Dual specificity tyrosine-phosphorylation-regulated kinase 1A (Homo sapiens) (UniProt Q13627); conditions: at 0.1 µM
[13] = biological target: Dual specificity tyrosine-phosphorylation-regulated kinase 1A (Homo sapiens) (UniProt Q13627); conditions: at 1 µM
[14] = biological target: Dual specificity tyrosine-phosphorylation-regulated kinase 1B (Homo sapiens) (UniProt Q9Y463); conditions: at 0.1 µM
[15] = biological target: Dual specificity tyrosine-phosphorylation-regulated kinase 1B (Homo sapiens) (UniProt Q9Y463); conditions: at 1 µM
[16] = biological target: T1, Dual specificity tyrosine-phosphorylation-regulated kinase 2 (Homo sapiens) (UniProt Q92630); conditions: at 0.1 µM
T1 sequence (whole entry): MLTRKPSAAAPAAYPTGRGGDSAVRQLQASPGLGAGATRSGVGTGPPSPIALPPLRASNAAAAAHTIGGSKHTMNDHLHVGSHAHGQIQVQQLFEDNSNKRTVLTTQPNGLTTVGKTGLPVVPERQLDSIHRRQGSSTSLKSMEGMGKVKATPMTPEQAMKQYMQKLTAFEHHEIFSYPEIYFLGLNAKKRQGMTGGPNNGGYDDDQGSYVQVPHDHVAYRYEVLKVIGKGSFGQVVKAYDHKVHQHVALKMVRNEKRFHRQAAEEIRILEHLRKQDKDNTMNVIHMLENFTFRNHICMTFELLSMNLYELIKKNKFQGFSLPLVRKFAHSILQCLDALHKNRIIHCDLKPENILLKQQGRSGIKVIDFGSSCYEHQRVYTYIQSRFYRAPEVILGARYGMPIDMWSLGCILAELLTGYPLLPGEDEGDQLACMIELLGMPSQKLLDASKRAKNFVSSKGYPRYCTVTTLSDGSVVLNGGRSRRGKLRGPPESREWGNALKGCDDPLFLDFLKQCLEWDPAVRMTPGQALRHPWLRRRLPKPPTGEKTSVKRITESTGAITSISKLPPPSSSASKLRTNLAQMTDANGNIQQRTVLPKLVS

[17] = biological target: T1, Dual specificity tyrosine-phosphorylation-regulated kinase 2 (Homo sapiens); conditions: at 1 µM
[18] = biological target: Glycogen synthase kinase-3 alpha (Homo sapiens) (UniProt P49840); conditions: at 0.1 µM
[19] = biological target: Glycogen synthase kinase-3 alpha (Homo sapiens) (UniProt P49840); conditions: at 1 µM
[20] = biological target: Glycogen synthase kinase-3 beta (Homo sapiens) (UniProt P49841); conditions: at 0.1 µM;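 further: values are mean percent inhibition of GSK3B activity, from the GSK Published Kinase Inhibitor Set (PKIS) screening dataset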
Sequence of Glycogen synthase kinase-3 beta (Homo sapiens) (P49841 whole entry, looked up): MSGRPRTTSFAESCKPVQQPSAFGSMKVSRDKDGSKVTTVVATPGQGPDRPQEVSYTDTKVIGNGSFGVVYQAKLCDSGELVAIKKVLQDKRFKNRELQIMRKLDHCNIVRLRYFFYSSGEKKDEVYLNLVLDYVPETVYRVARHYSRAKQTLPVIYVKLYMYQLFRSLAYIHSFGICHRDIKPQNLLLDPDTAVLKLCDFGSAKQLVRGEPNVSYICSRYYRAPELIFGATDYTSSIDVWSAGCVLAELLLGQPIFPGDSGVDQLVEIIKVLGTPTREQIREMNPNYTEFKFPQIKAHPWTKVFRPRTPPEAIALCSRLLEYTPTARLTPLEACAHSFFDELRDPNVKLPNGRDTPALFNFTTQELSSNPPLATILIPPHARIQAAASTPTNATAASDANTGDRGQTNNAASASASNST

Sequence of Cyclin-dependent kinase 5 (Homo sapiens) (Q00535 whole entry, looked up): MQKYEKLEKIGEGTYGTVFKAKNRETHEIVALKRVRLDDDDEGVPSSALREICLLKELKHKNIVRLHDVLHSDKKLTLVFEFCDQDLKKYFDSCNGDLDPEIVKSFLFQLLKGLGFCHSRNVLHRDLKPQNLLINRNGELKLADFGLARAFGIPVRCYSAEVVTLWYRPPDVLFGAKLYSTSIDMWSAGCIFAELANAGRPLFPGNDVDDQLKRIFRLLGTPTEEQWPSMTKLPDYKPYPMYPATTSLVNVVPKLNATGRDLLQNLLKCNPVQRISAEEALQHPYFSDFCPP
Sequence of Cyclin-dependent kinase 4 (Homo sapiens) (P11802 whole entry): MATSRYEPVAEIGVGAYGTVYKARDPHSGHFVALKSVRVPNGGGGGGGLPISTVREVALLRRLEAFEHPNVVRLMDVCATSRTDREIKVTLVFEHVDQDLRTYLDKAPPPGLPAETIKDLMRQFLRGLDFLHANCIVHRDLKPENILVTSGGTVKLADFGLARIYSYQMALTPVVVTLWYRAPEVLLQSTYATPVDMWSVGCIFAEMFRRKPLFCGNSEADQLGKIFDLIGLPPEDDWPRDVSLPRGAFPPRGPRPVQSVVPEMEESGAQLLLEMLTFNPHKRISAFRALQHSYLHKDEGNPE
Sequence of Dual specificity tyrosine-phosphorylation-regulated kinase 1B (Homo sapiens) (Q9Y463 whole entry, looked up): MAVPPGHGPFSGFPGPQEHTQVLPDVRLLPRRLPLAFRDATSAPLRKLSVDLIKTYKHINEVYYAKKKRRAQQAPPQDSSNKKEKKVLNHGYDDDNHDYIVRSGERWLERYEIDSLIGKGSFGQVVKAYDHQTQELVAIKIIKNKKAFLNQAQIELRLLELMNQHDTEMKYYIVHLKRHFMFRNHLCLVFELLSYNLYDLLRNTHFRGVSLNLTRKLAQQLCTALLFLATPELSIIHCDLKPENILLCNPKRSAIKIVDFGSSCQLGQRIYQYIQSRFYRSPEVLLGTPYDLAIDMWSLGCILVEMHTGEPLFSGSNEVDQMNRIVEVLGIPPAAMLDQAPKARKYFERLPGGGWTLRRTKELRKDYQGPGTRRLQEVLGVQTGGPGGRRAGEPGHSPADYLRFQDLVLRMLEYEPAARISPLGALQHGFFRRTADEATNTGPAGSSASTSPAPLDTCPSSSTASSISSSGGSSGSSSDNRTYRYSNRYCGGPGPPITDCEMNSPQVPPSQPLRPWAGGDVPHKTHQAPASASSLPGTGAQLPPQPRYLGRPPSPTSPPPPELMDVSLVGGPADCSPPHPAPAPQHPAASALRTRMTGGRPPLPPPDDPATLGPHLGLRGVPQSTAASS
Sequence of CDK3/Cyclin E (Homo sapiens) (P24864 whole entry, looked up): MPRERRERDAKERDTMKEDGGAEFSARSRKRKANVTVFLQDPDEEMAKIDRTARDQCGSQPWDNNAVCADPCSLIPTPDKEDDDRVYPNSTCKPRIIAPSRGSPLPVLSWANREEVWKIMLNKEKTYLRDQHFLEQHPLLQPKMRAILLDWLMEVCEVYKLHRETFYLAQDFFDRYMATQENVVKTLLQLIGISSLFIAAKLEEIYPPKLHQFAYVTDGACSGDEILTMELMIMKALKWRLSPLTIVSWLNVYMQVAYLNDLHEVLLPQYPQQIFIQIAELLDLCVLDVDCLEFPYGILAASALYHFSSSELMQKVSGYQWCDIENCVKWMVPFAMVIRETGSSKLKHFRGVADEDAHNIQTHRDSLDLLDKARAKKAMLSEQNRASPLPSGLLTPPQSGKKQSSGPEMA
Sequence of CDK3/Cyclin E (Homo sapiens) (Q00526 whole entry, looked up): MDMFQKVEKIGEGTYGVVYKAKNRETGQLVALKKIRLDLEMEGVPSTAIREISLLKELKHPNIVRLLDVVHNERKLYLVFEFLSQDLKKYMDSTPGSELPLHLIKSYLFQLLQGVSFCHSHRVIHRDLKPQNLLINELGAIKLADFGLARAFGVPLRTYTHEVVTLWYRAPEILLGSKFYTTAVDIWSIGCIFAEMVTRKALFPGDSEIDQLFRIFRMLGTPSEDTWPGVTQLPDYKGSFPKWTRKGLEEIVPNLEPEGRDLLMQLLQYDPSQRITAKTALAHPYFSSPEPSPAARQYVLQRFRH
Sequence of Dual specificity protein kinase CLK2 (Homo sapiens) (P49760 whole entry, looked up): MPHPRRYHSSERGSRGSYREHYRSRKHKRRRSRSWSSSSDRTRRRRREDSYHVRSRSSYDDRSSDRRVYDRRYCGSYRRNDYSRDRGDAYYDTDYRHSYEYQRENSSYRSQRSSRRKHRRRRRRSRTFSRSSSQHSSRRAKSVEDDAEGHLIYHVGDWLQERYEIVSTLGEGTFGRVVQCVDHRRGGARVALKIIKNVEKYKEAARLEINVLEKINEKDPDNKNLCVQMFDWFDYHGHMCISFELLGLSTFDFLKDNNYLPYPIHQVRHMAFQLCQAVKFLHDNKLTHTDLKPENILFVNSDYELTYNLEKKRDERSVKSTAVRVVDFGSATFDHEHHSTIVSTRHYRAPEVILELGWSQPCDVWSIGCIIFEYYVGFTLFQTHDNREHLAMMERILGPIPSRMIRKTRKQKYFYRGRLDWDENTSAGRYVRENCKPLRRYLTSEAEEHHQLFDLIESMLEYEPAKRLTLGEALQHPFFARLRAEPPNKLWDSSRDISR
Sequence of Dual specificity protein kinase CLK3 (Homo sapiens) (P49761 whole entry, looked up): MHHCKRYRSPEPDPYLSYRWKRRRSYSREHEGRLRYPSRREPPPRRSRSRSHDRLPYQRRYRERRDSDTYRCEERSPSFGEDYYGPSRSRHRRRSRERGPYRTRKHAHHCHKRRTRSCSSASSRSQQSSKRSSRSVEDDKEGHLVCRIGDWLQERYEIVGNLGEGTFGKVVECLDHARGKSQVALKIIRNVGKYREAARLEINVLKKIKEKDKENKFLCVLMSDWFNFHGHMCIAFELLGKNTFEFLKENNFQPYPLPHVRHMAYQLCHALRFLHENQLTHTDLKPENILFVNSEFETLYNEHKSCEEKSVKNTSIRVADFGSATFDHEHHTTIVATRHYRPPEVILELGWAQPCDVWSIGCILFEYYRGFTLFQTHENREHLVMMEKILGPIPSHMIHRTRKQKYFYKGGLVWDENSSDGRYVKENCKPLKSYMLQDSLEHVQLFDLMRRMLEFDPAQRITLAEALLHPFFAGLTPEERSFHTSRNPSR
Sequence of Cyclin-dependent kinase 6 (Homo sapiens) (Q00534 whole entry): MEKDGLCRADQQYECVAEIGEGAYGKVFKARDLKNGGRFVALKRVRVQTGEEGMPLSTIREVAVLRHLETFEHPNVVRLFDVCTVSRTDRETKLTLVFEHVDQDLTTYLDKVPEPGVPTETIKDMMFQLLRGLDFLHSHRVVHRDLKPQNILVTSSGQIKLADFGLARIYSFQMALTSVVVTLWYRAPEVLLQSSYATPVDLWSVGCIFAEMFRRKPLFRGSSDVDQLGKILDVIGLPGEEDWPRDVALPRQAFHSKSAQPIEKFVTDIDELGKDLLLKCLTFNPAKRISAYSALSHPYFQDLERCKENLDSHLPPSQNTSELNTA
Sequence of Glycogen synthase kinase-3 alpha (Homo sapiens) (P49840 2-483 limits assumed): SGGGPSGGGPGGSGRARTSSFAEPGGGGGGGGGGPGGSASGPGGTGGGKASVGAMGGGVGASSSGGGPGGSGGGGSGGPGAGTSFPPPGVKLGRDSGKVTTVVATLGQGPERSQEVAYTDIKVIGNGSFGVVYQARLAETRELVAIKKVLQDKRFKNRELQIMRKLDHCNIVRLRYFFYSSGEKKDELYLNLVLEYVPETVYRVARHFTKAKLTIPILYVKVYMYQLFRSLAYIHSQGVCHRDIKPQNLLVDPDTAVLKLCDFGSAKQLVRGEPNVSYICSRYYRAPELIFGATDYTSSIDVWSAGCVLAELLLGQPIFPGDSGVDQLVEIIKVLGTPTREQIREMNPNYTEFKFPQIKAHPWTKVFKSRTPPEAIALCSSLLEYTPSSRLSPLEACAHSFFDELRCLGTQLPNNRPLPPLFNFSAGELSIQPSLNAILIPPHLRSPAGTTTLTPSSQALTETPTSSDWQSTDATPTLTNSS

Row | Compound | inhibition [1] [%] | inhibition [2] [%] | inhibition [3] [%] | inhibition [4] [%] | inhibition [5] [%] | inhibition [6] [%] | inhibition [7] [%] | inhibition [8] [%] | inhibition [9] [%] | inhibition [10] [%] | inhibition [11] [%] | inhibition [12] [%] | inhibition [13] [%] | inhibition [14] [%] | inhibition [15] [%] | inhibition [16] [%] | inhibition [17] [%] | inhibition [18] [%] | inhibition [19] [%] | inhibition [20] [%]
1 | CN(C)CCOc1ccc(-c2cc(-c3ccc4c(c3)CCC4=NO)c(-c3ccncc3)o2)cc1 | -0.71 | -0.67 | 1.69 | 0.66 | 0.57 | -3.52 | -0.6 | 0.73 | -1.28 | -0.3 | 1.91 | -1.28 | 0.21 | -1.57 | -1.47 | -1.36 | -2.61 | -0.52 | -0.36 | -0.79
2 | COc1cc(Nc2ncc(-c3ccccc3)o2)cc(OC)c1OC | 5.95 | 0.45 | 1.93 | 0.52 | 6.19 | 0.43 | 3.26 | 0.35 | 3.33 | 0.69 | 0.88 | 1.8 | 6.39 | 1.65 | 3.72 | -2.15 | -1.69 | 5.71 | 34.4 | 5.44
3 | COc1ccc2cc(-c3c(-c4ccncc4)nc(-c4ccc([S+](C)[O-])cc4C)n3C)ccc2c1 (stereo not given) | 0.89 | 2.2 | 5.75 | 0.73 | 2.04 | 2.45 | 4.45 | 1.09 | 1.03 | 0.64 | 2.67 | 2 | 7.26 | 2.45 | 6.41 | -0.45 | 0 | 7.28 | 15.4 | 5.99
4 | CCS(=O)(=O)c1ccc(OC)c(Nc2ncc(-c3ccccc3Cl)o2)c1 | -0.99 | -0.77 | -0.72 | 0.11 | 0.87 | 4.47 | 3.06 | 4.19 | 34.1 | 0.66 | 8.78 | 0.71 | 5.06 | 1.56 | 5.7 | 1.98 | 11.8 | 0.38 | 1.64 | 1.56
5 | O=C1Nc2ccccc2/C1=C/Nc1ccc(-n2cncn2)cc1 | 16.1 | 9.53 | 25.2 | 3.62 | 21.5 | 18 | 66.2 | 4.14 | 21.6 | 0.91 | 1.52 | 6.54 | 14.3 | 3.43 | 11.6 | 3.46 | 6.8 | 17.3 | 28.2 | 15.3
6 | CS(=O)(=O)CCNCc1cc(-c2cc3c(Nc4ccc(OCc5cccc(F)c5)c(Cl)c4)ncnc3s2)cs1 | -0.74 | 2.57 | 4.29 | 0.44 | 0.56 | -2.32 | -0.13 | 2.41 | 2.14 | 2.21 | 0.02 | 2.31 | 3.13 | -1.81 | -0.61 | 3.75 | 8.37 | 2.31 | 2.97 | 1.53
7 | COc1cc(Nc2ncc3c(C)nc(-c4cccc(C(F)(F)F)c4)n3n2)cc(OC)c1OC | 7.51 | 1.78 | 3.89 | 1.13 | 9.6 | 3.14 | 7.16 | 3.78 | 21.9 | 1.23 | 2.91 | 4.11 | 29.8 | 0.38 | 11.2 | 2.73 | 3.63 | 2.88 | 13.8 | 4.09
8 | Cc1ccc(C(=O)NC2CCC2)cc1-c1ccc(C(=O)NCC2CC2)cc1 | -2.09 | 2.48 | 3.14 | 0.96 | 1.18 | -2.65 | 1.04 | 0.82 | 1.37 | 1.37 | 1.28 | 2.74 | 5.39 | 1.78 | 2.49 | 2.22 | 3.3 | 1.01 | 4.22 | 0.28
9 | NC(=O)c1cc(-c2ccc(F)cc2)cc(-c2ccncc2)c1N | -2.25 | 4.11 | 2.25 | -0.26 | -1.83 | 0.37 | -0.58 | 0.69 | 1.24 | 1.01 | 0.95 | 1.07 | 3.02 | -0.78 | -1.19 | 3.58 | 5.04 | 1.24 | 1.03 | 0.05
10 | COc1cc2ncn(-c3cc(OCc4ccccc4C(F)(F)F)c(C(C)=O)s3)c2cc1OC | -2.36 | 1.74 | 2.66 | 0.4 | 1.96 | -0.64 | -0.67 | 0.9 | -0.63 | 0.94 | 1.08 | 1.88 | 2.83 | -0.72 | 0.32 | 1.35 | 1.43 | 1.6 | 3.73 | 1.43
11 | COc1cc(Nc2ncc3c(C)nc(-c4cccc(Oc5ccccc5)c4)n3n2)cc(OC)c1OC | 3.12 | 0.68 | 1.99 | 0.07 | 1.06 | 2.92 | 3.25 | 0.86 | 3.28 | 0.71 | 2.37 | 0.25 | 5.84 | 0.92 | 2.74 | 2.11 | 1.95 | 0.37 | 0.14 | -0.59
12 | O=C(NCC1CC1)c1ccc(-c2cccc(C(=O)NC3CC3)c2)cc1 | 2.64 | 2.46 | 2.18 | 0.16 | 0.99 | 5.87 | -0.5 | -0.19 | 1.77 | 0.44 | 2.44 | 0.99 | 2.88 | 0.66 | 1.93 | 2.27 | 3.38 | 1.5 | 3.17 | 1.32
13 | Fc1ccc(-c2c(-c3ccncc3)nc3n2CCS3)cc1 | -3.24 | -2.5 | -1.15 | -3.5 | -3.63 | -6.1 | -2.27 | 0.14 | 0.05 | -2.3 | -1.56 | -1.74 | 0.34 | -4.54 | -2.54 | 1.26 | 1.86 | -2.59 | 1.28 | -2.25
14 | NC(=O)c1cc(-c2ccncc2)cc(-c2ccccc2)c1N | -0.18 | 2.8 | 2.69 | 0.58 | 0.44 | -1.43 | 2.3 | 1.45 | 1.33 | 1.22 | 2.34 | 6.65 | 29.2 | 3.05 | 17.9 | 3.61 | 4.25 | 3.97 | 12.7 | 2.53
15 | c1ccc(Oc2ccc(Nc3ncc(-c4ccccc4)o3)cc2)cc1 | -2.54 | 1.05 | 1.2 | 0.52 | 1.6 | 1.34 | 3.56 | -0.16 | -0.28 | 0.6 | 1.59 | 2.14 | 5.29 | 1.51 | 2.84 | 0.4 | 0.21 | 2 | 5.53 | 1.83
